The list is not random: actives were taken first. Their share in the collection is about 1.6%.
KCNQ2 inh = rat KCNQ2 potassium channel inhibitors, primary screen, cell-based, CHO-K1, FluxOR thallium flux, B-score | Potassium voltage-gated channel subfamily KQT member 2 (Rattus norvegicus), O88943 | 20 min; active compounds read low | B-score at 10 µM | 1.1% of 310,000 active;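 active = fluorescence ratio B-score at most minus 3 library SDs, with starting brightness B-score within 2 library SDs, cut at about -5.5 in these data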
Target sequence (O88943 whole entry, looked up): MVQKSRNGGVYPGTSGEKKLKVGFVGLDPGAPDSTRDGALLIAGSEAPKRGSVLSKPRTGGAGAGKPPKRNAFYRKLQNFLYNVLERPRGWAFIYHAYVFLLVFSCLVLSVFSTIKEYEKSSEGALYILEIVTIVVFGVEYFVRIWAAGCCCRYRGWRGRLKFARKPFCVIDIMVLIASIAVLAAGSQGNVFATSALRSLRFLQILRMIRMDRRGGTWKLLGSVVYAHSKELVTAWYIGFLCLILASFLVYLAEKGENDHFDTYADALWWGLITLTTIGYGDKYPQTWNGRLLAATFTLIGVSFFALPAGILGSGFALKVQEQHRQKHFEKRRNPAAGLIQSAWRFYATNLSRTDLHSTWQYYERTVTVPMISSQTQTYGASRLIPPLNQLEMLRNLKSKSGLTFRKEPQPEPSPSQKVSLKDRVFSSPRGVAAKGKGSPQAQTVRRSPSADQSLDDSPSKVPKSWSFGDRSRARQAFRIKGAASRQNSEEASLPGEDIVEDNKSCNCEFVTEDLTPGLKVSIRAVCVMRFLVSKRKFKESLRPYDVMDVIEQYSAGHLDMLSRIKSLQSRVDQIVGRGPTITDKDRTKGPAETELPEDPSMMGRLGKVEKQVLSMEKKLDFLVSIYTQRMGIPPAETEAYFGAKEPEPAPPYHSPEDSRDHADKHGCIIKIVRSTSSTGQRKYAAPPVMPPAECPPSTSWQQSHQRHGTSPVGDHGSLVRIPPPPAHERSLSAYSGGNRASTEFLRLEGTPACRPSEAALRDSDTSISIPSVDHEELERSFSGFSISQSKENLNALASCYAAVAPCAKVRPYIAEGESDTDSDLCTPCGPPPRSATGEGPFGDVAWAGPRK
KCNQ2 enhance = potentiators of rat KCNQ2 potassium channel; Potassium voltage-gated channel subfamily KQT member 2 (Rattus norvegicus), O88943; CHO-K1 KCNQ2, FluxOR thallium flux fluorescence; active compounds read high; B-score at 10 µM; 0.54% of 310,000 active; AID 2239, 2010;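 active = fluorescence ratio B-score at least 3 SD of library B-scores, with initial fluorescence B-score within 3 of them, cut at about 5.3 in these data; same plate scores as AID 2156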;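 note: B-score of peak minus minimum over baseline fluorescence ratio after K+ and Tl+ stimulus; positive B-score means potentiation of KCNQ2 with more thallium influx and brighter signal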
KCNQ2 block conf = rat KCNQ2 potassium channel inhibitors, confirmation, cell-based, thallium flux; shares compounds with KCNQ2 inh; KCNQ2-expressing cells, inhibition; active compounds read low; activity change, negative = inhibition, % at 10 µM; 57% of 1,000 active
KCNQ1 spec = human KCNQ1 channel inhibition, counter-screen for KCNQ2 inhibitor project, cell-based, FluxOR thallium flux | KCNQ1-expressing cells, FluxOR thallium flux fluorescence; active compounds read low | shares compounds with KCNQ2 inh | 15% of 1,000 active | activity change, negative = inhibition, % at 10 µM;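 active = activity change at least 3 SD of negative controls below their mean in both duplicate wells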;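 note: CHO cells stably transfected with KCNQ1 and depolarized by potassium stimulus; peak minus minimum fluorescence over baseline after thallium addition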
CHO Tl ctr = thallium flux change in parental CHO cells, counter-screen for KCNQ2 inhibitor project. shares compounds with KCNQ2 inh. active compounds read low. activity change, % at 10 µM. 14% of 1,000 active
KCNQ2 patch conf = rat KCNQ2 channel inhibitors, confirmation, cell-based, automated patch clamp, single concentration. shares compounds with KCNQ2 inh. KCNQ2-expressing cells, automated patch clamp current. calls only at 10 µM. 49% of 550 active
Numbers stand for hits; – = inactive; · = no result shown; + = active, no number. Unless noted, the rule behind the calls is not given here.

SMILES | KCNQ2 inh | KCNQ2 enhance | KCNQ2 block conf | KCNQ1 spec | CHO Tl ctr | others
O=S1(=O)CCOC[C@H](c2ccccc2)N1Cc1cccc(Cl)c1 | – | · | · | · | ·
CCn1cc(C(=O)O)c(=O)c2cnc(N3CCN(C(=S)Nc4ccccc4C(F)(F)F)CC3)nc21 | – | – | · | · | ·
C=CCNC(=O)c1onc(CSc2ccccn2)c1C(=O)NCC=C | – | – | · | · | ·
Cc1[nH]c(=O)[nH]c(=O)c1S(=O)(=O)Nc1ccc(F)cc1F | – | · | · | · | ·
COc1ccc(OC)c(-c2csc(NC(=O)c3ccc4c(c3)OCO4)n2)c1 | – | · | · | · | ·
COc1ccc(C(=O)NC(Cn2ccnc2)C(C)(C)C)cc1OC1CCN(C(C)C)CC1 (centres undefined) | – | – | · | · | ·
Cc1onc(-c2ccccc2Cl)c1C(=O)NCCn1c(C)cc2ccccc21 | -11.9 | – | -35.5% | – | – | KCNQ2 patch conf=+
O=C(c1ccccc1)c1ccc2nc(-c3ccco3)c(-c3ccco3)nc2c1 | -7.7 | – | – | – | –
COc1ccc(/C=N/NC(=O)C(=O)N2CCCCCC2)cc1O | – | · | · | · | ·
c1ccc(Nc2nc(NCC3CCCO3)c3ccccc3n2)cc1 (centres undefined) | – | · | · | · | ·
CCN(CC(=O)Nc1ccc2c(c1)OCCO2)C(=O)CC(NC(C)=O)c1ccccc1 (centres undefined) | – | · | · | · | ·
CC(=O)N1CCN(c2cc(N3CCCC3)c(F)cc2[N+](=O)[O-])CC1 | – | · | · | · | ·
CN(c1ccc(OCC(=O)NCCc2ccccc2)cc1)S(=O)(=O)c1ccc(Cl)cc1 | – | · | · | · | ·
Cc1ccc(SC[C@H](Cc2ccccc2)N2CCN(CC(C)C)CCC2=O)cc1 | – | · | · | · | ·
CCn1c(SCC(=O)NC(C)c2ccccc2)nc2ccccc21 (centres undefined) | – | · | · | · | ·
CCC(=O)Nc1ccc(NC(=O)CSc2nnnn2C2CCCC2)cc1C | – | – | · | · | ·
COc1ccc(C2/C(=C(/O)c3ccc(C)cc3)C(=O)C(=O)N2CCCN2CCOCC2)cc1 (centres undefined) | – | – | · | · | ·
Cc1cccc(-c2cc(C(=O)Nc3cccnc3)c3ccccc3n2)c1 | -8 | – | -47% | -48% | -46% | KCNQ2 patch conf=+
O=C(N/N=C/c1cc(Br)c(O)c(Br)c1)c1cc2c(ccc3ccccc32)o1 | -11 | – | -53% | -50% | -54% | KCNQ2 patch conf=–
CCOc1ccc(N(Cc2ccc(OC)cc2)C(=O)c2ccco2)cc1 | – | · | · | · | ·
O=S(=O)(Cc1ccccc1)NCC1CCCN(Cc2ccc3nonc3c2)C1 (centres undefined) | – | – | · | · | ·
O=C(Nn1c(-c2ccccc2)nc2ccccc2c1=O)c1ccco1 | – | – | · | · | ·
CCOC(=O)/C(=C\c1cccnc1)C(=O)c1cc(C(C)=O)c(Nc2ccccc2)s1 | – | · | · | · | ·
COc1ccccc1NC(=O)CC(=O)c1cccc([N+](=O)[O-])c1 | – | – | · | · | ·
CCOc1ccccc1NC(=O)C1CCCCN1S(=O)(=O)c1ccc(F)cc1 (centres undefined) | – | – | · | · | ·
SMILES | KCNQ2 inh | KCNQ2 enhance | KCNQ2 block conf | KCNQ1 spec | CHO Tl ctr | others
CCN1C(=O)[C@@H]2[C@@H](c3ccc(-c4ccc(C(C)=O)cc4)c(OC)c3)N3CCCC[C@@]3(C(=O)OC)[C@@H]2C1=O | – | – | · | · | ·
Oc1oc(-c2ccccc2)nc1/C=N/c1nccs1 | – | – | · | · | ·
CCOC(=O)c1cc(-c2ccccc2)sc1NC(=O)c1cc(OC)c(OC)c(OC)c1 | – | · | · | · | ·
CC(C)c1ccc(C(=O)N/N=C/c2cccc(Cl)c2Cl)cc1 | -9.53 | – | – | – | –
Cc1ccc(S(=O)(=O)N2CCC(=O)N(C(COCc3cccc(Cl)c3)Cc3ccccc3)CC2)cc1 (centres undefined) | – | · | · | · | ·
COC(=O)c1cccc(NC(=S)Nc2ccccc2Cl)c1 | – | – | · | · | ·
O=C(NC(c1ccccc1)c1ccccc1)N1CCOCC1 | – | · | · | · | ·
O=C(COc1ccccc1-c1ccccc1)N/N=C/c1cccc2ccccc12 | -7.8 | – | – | – | –
C=CCn1c(SCC(=O)NC(C)(C)C)nnc1-c1ccccc1O | – | · | · | · | ·
CCc1ccc(NC(=O)c2ccc(F)c(S(=O)(=O)N(CC)c3ccccc3)c2)cc1 | – | · | · | · | ·
CC1(C)Cc2c(C#N)c(NC3CCCCC3)nc(-c3ccco3)c2CO1 | -12.9 | – | – | – | –
CCN1CCN(CCNC(=O)c2ccc(/C=C3/Sc4ccccc4N(Cc4ccccc4C)C3=O)cc2)CC1 | -13.2 | – | – | – | –
CCN(C(=O)CSc1cc(C)c2cccc(C)c2n1)C1CCS(=O)(=O)C1 (centres undefined) | – | – | · | · | ·
CCOC(=O)c1cnn(C)c1NC(=O)c1ccc([N+](=O)[O-])cc1 | – | · | · | · | ·
CC(C)c1ccc(/C=C2\SC(=O)N(CC(=O)NCCCn3ccnc3)C2=O)cc1 | – | · | · | · | ·
O=S(=O)(NCCOc1ccccc1Cl)c1ccc2oc3ccccc3c2c1 | -6.8 | – | – | – | –
O=[N+]([O-])C(=C1Nc2ccccc2N1)/C(Cl)=C(/Cl)Br | – | · | · | · | ·
Cc1ccc(C(=O)N2CCN(C(=O)c3ccco3)CC2)cc1NC(=O)c1ccco1 | – | · | · | · | ·
COc1cc2c(cc1OC)CN(CC(=O)Nc1cccc(C)c1)CC2 | – | · | · | · | ·
Brc1cccc(CNc2nc3ccccc3n2CCN2CCOCC2)c1 | -8.4 | – | – | – | –
C=CCSC1=C(C#N)C(c2ccccc2)CC(=O)N1 (centres undefined) | – | – | · | · | ·
Cc1nc(Nc2ccc3c(c2)OCCO3)c2oc3ccccc3c2n1 | -8.05 | – | -31.5% | -28.0% | – | KCNQ2 patch conf=–
COc1ccccc1C(=O)N(CCN(C)C)c1nc2cc(C)cc(C)c2s1 | – | · | · | · | ·
CCCCCOC(=O)CC(C(=O)OCCCCC)N1CCCCC1 (centres undefined) | -9.2 | – | -34% | -32% | -30% | KCNQ2 patch conf=–
CC(C)(C)c1ccc(C(=O)Nc2nnc(C3=COCCO3)o2)cc1 | – | – | · | · | ·
SMILES | KCNQ2 inh | KCNQ2 enhance | KCNQ2 block conf | KCNQ1 spec | CHO Tl ctr | others
N#Cc1c(NC(=O)c2ccc([N+](=O)[O-])o2)sc2c1CCC2 | – | – | · | · | ·
COc1ccc(C(=O)NCC(c2ccco2)N2CCc3ccccc32)c(OC)c1 (centres undefined) | -7.98 | – | -31.0% | – | – | KCNQ2 patch conf=+
COc1ccc(N(C)C(=O)c2cc3c(Cl)nc4ccccc4c3s2)cc1 | -9.52 | – | -39.0% | -40.0% | -37.0% | KCNQ2 patch conf=+
CC1CN(C(=O)c2cc(-c3ccc(Cl)s3)nc3ccccc23)CC(C)O1 (centres undefined) | -8.5 | – | -33% | – | – | KCNQ2 patch conf=+
O=C(N/N=C/c1sc(N2CCOCC2)nc1-c1ccccc1)c1ccccc1F | – | · | · | · | ·
COc1ccccc1OCC#CCNC1CCCCC1C (centres undefined) | – | · | · | · | ·
CN1CCN(CCCN2c3ccccc3Sc3ccc(C(F)(F)F)cc32)CC1 | -8.1 | – | -34% | – | – | KCNQ2 patch conf=–
